The supplement of paper PMC3334620
Whole data set: some 33,000 sequences, median “E-score (-0.5 to 0.5)” near -0.016, cut for the highest 2% near 0.32. The full list was thinned out, with the highest values kept by preference.

Biological target: T1, Stp1 (UniProt B3LFK1)
T1 sequence: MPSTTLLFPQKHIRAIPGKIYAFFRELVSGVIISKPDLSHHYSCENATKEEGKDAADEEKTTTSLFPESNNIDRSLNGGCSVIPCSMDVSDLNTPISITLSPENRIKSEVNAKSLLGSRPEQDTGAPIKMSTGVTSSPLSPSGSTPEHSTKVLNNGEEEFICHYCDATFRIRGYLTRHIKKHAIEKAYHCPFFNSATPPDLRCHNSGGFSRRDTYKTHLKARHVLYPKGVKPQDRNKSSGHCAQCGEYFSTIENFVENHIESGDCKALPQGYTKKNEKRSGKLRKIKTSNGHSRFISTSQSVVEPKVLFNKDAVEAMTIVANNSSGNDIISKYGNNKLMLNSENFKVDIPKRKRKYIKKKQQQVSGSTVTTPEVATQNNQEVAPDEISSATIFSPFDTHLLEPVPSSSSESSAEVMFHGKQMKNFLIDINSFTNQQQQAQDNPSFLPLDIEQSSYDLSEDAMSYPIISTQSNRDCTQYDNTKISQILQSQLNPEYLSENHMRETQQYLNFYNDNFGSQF
Assay: PBM E-score (8-mer binding enrichment) (E-score (-0.5 to 0.5)); higher = stronger / more preferred TF binding
Details: protein concentration: 200 nM; construct: GST-full length
How it was run: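 Masliner-normalised scans of fluorescent anti-GST signal were the basis for scoring. That signal came from GST-tagged yeast transcription factors applied at about 100-200 nM to double-stranded universal all-10-mer Agilent arrays on fresh or once-stripped slides. Each ungapped eight-base word, pooled with its reverse complement, received an E-score from the Universal PBM Analysis Suite.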

Row | Sequence | PBM E-score
1 | ACGCCACA | 0.295
2 | ACGCGGAG | 0.111
3 | CGTAAGGA | -0.0941
4 | ATTCTCAC | 0.0144
5 | CCCAATCA | -0.0533
6 | GCGTACGC | -0.0472
7 | AGTTCGCC | 0.159
8 | CGGCTTAA | 0.318
9 | TTCGGCAA | 0.088
10 | GCGATCAA | -0.0307
11 | CAGACGCC | 0.114
12 | CTATCGCC | 0.0882
13 | AGAGCTAT | -0.179
14 | AGTGTGGC | 0.068
15 | AGTACGGA | 0.154
16 | CAGCGCGA | -0.0618
17 | TCGGCACA | 0.135
18 | CCGCGCAG | 0.221
19 | AACACGGA | 0.199
20 | ATACGGCC | 0.406
21 | AGCGGGGG | -0.287
22 | AGAGGCGA | 0.135
23 | GCAATGGC | -0.116
24 | ATCGCCTG | -0.135
25 | ACGCACCG | 0.0649

Row | Sequence | PBM E-score
26 | GCGGCAGA | 0.261
27 | CATACTTA | -0.00908
28 | AATCCGCG | 0.111
29 | AAGGCGTA | 0.234
30 | AGGCACAT | 0.276
31 | AGTAGTCG | -0.0173
32 | CAAGGTTC | -0.124
33 | CGCCTTTA | 0.129
34 | ACCGCCTC | -0.0359
35 | GTGCCGGA | 0.175
36 | TGTGCCAA | 0.117
37 | AGTAAGGC | 0.163
38 | CGCCGCGC | 0.487
39 | GCCGCACC | 0.449
40 | AACGCGCC | 0.361
41 | ACGTGCGC | 0.165
42 | ACCCGTTC | 0.0622
43 | ATTATTTA | 0.281
44 | ACCTTGTA | 0.0137
45 | AGCCAAAC | 0.00731
46 | CACGCGCC | 0.291
47 | AGCGGCCA | -0.114
48 | TATTGAGA | 0.0944
49 | ATCATAAC | 0.161
50 | TAATAGTA | 0.24

Row | Sequence | PBM E-score
51 | ATGACGCC | 0.2
52 | ACGCCGTA | 0.471
53 | CATAGGGC | 0.152
54 | CAGCACGG | 0.333
55 | GTATACCA | 0.0622
56 | ACGCCGCG | 0.473
57 | ATGGCAAA | 0.197
58 | CTACGGCA | 0.473
59 | AGGGCATG | 0.0868
60 | GACGCCAC | 0.0288
61 | ATATGCCG | 0.347
62 | CGCGCGGC | 0.483
63 | AGTTTGTC | -0.0407
64 | AATGCACC | -0.0414
65 | TCTCAACA | 0.0271
66 | AACAGTAC | 0.0276
67 | TAGCAGGA | -0.226
68 | CGCTAGGA | -0.0128
69 | GCGGTCCC | -0.16
70 | AGTGGCAA | 0.162
71 | ACGGCCGT | 0.401
72 | GCCATTGA | 0.226
73 | TCGCCGAA | 0.105
74 | CCACACGC | 0.158
75 | CCGCGGAA | 0.183

Row | Sequence | PBM E-score
76 | CATTCTCG | 0.128
77 | GACTGACC | -0.312
78 | ACGGCGAG | 0.437
79 | ATCAGGGA | -0.201
80 | ATCTTCAT | -0.0473
81 | CAGCTACG | -0.14
82 | AAGCACGG | 0.295
83 | CTGCCGGA | 0.02
84 | GAGACAGA | -0.0347
85 | ACTAAAGT | -0.0712
86 | CATGCCGA | 0.188
87 | AGGCACCA | 0.366
88 | TCCGCGGA | 0.0517
89 | CAGTCAAC | -0.139
90 | GATGCCCC | -0.129
91 | ATTTGGTA | 0.144
92 | GCGGCACC | 0.477
93 | CACGGCTC | 0.469
94 | GCCATCGA | 0.0584
95 | CAAACTAG | -0.107
96 | AACGGCTA | 0.372
97 | CGCGCCCA | 0.213
98 | GATCCATA | 0.134
99 | ATCACGGC | 0.351
100 | CCGCGTGA | 0.313

Row | Sequence | PBM E-score
101 | CGCACGGA | 0.39
102 | AGTGCCGA | 0.322
103 | CCCTGATC | -0.255
104 | AGACCCTC | -0.313
105 | AGCGCGCG | 0.196
106 | CCGACCAG | -0.144
107 | AAGGCGCC | 0.424
108 | AAGTTAGG | 0.0337
109 | GCCGCAGC | 0.394
110 | ACGCGCTG | 0.119
111 | TGAGGCAA | 0.234
112 | AATAGAGG | -0.00072
113 | AAAGCCTC | 0.204
114 | ACCGAGGC | -0.121
115 | CAAGCCCG | -0.0901
116 | AAGCGCCA | 0.0796
117 | GTGGCGTA | 0.0488
118 | GCCGTGTA | 0.473
119 | CGGCCGTA | 0.37
120 | AAATGCCG | 0.443
121 | GCACGAAC | 0.101
122 | CTGCACTC | 0.109
123 | CGCGCAGA | 0.22
124 | GGCGCGAC | 0.36
125 | CCCGTAGC | -0.24

Row | Sequence | PBM E-score
126 | GACAACAA | 0.0779
127 | CCATATGG | 0.0408
128 | CGTCACGA | 0.0354
129 | AAGACGGC | 0.318
130 | AGTGAACC | 0.00324
131 | ATTGATTG | 0.178
132 | AACGCTCT | -0.216
133 | CGGACGGC | 0.442
134 | CCGGCAAC | 0.0817
135 | ATTCAAAC | 0.11
136 | ACGGCTCC | 0.449
137 | AGCGAAAG | -0.138
138 | GCCGTACA | 0.459
139 | AGGCCGCC | -0.0139
140 | AGCCGTAG | 0.392
141 | ACTGGCAT | -0.0932
142 | GGTGCCGA | 0.288
143 | GGAAAGGA | -0.0901
144 | CAACGGCG | 0.429
145 | CTGCAGGC | -0.372
146 | CGCGCTGC | 0.122
147 | GTCGACAA | -0.192
148 | GCAACGGA | 0.228
149 | ACGCGTCT | -0.112
150 | CGGCGTAC | 0.36

Row | Sequence | PBM E-score
151 | GCGTGAGC | 0.193
152 | CTGCGCCA | 0.106
153 | CGGGCACG | 0.139
154 | GCCGCCTA | 0.185
155 | ATGAGGAA | -0.0278
156 | CTTCCCAC | -0.0242
157 | GCTGCGAC | -0.089
158 | ATGTCGCA | 0.0188
159 | ATCTGCTC | -0.272
160 | CGCCCTGC | 0.346
161 | TATCGTCA | -0.0796
162 | AACGGCAT | 0.451
163 | CACAGCCC | -0.172
164 | AGGCTAAG | -0.0187
165 | AAAACGGA | 0.201
166 | GTGCGGGA | 0.041
167 | AGGCACGG | 0.397
168 | GGTGGTTA | 0.00324
169 | GGGGCCCC | -0.2
170 | ACCGCCGG | -0.0408
171 | CGCCACAC | 0.324
172 | AGGGCACT | 0.239
173 | CGGCAAGC | 0.124
174 | ACCGTAGA | 0.0293
